# Records with an inconclusive call do not appear. Calls of active or inactive are those of the source. Cut-off not given; nearly all actives show AC50 up to about 23 µM.
# Assay: viability loss in pontine glioma line – cell-based, SU-DIPG-XIII, MIPE5.0, CellTiter-Glo, qHTS, dose response (AID 1347064);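 on AC50: cells exposed to compound for 48 hours before the viability read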
# Conditions: CellTiter-Glo ATP luminescence
Structure (SMILES),AC50,outcome
COc1cc([C@@H]2c3cc4c(cc3[C@H](O)[C@H]3COC(=O)[C@@H]23)OCO4)cc(OC)c1OC,2630 nM (active),–
COc1ccc([C@@H]2CC(=O)c3c(O)cc(O[C@@H]4O[C@H](CO[C@@H]5O[C@@H](C)[C@H](O)[C@@H](O)[C@H]5O)[C@@H](O)[C@H](O)[C@H]4O)cc3O2)cc1O,–,inactive
C[C@H]1O[C@@H](O[C@H]2[C@@H](O)C[C@H](O[C@H]3[C@@H](O)C[C@H](O[C@H]4CC[C@@]5(C)[C@H](CC[C@@H]6[C@@H]5C[C@@H](O)[C@]5(C)[C@@H](C7=CC(=O)OC7)CC[C@]65O)C4)O[C@@H]3C)O[C@@H]2C)C[C@H](O)[C@@H]1O,132 nM (active),–
C=C1CC[C@@H]2[C@](C)(CO)[C@H](O)CC[C@@]2(C)[C@@H]1C/C=C1/C(=O)OC[C@H]1O,20900 nM (active),–
COc1ccc(-c2cc(=O)c3c(O)cc(O[C@@H]4O[C@H](CO[C@@H]5O[C@@H](C)[C@H](O)[C@@H](O)[C@H]5O)[C@@H](O)[C@H](O)[C@H]4O)cc3o2)cc1O,–,inactive
CC(C)(O)CC[C@@H](O)[C@](C)(O)[C@H]1CC[C@@]2(O)C3=CC(=O)[C@@H]4C[C@@H](O)[C@@H](O)C[C@]4(C)[C@H]3CC[C@]12C,–,inactive
Nc1ccn([C@@H]2O[C@H](CO)[C@@H](O)[C@H]2O)c(=O)n1,–,inactive
CC(C)(S)[C@@H](N)C(=O)O,–,inactive
C[C@H](CCC(=O)O)[C@H]1CC[C@H]2[C@@H]3[C@H](O)C[C@@H]4C[C@H](O)CC[C@]4(C)[C@H]3CC[C@]12C,–,inactive

# Source: PubChem BioAssay
